Data on 88 molecules can be found in PubChem BioAssay AID1481 (The Scripps Research Institute Molecular Screening Center, 2009).

“And” between values parts separate entries of the source, which are not always exact repeats. Equal entries are not always repeated. Hit rate of the full screen: of about 220,000 compounds, about 920 (0.42%) were called active. Cut-off read from the data, not from the text of the source: active = inhibition above about 15%; inactive = the rest. The list comes from a sample in which actives are over-represented; it also holds similar structures and randomly drawn compounds. A structure can be active in one record and inactive in another.

In the experiment the target is Transitional endoplasmic reticulum ATPase (Homo sapiens) (UniProt P55072). Put plainly: p97 ATP hydrolysis blockers – biochemical, primary screen (AID 1481).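 Note: 0% = DMSO vehicle and 100% = wells lacking enzyme.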 Conditions: recombinant p97 ATPase, Kinase-Glo ATP luminescence, 3 h; at 8 µM; stronger effect = higher value. In general terms: In Kinase-Glo more light means more ATP remaining.
Sequence of Transitional endoplasmic reticulum ATPase (Homo sapiens) (P55072 whole entry, looked up): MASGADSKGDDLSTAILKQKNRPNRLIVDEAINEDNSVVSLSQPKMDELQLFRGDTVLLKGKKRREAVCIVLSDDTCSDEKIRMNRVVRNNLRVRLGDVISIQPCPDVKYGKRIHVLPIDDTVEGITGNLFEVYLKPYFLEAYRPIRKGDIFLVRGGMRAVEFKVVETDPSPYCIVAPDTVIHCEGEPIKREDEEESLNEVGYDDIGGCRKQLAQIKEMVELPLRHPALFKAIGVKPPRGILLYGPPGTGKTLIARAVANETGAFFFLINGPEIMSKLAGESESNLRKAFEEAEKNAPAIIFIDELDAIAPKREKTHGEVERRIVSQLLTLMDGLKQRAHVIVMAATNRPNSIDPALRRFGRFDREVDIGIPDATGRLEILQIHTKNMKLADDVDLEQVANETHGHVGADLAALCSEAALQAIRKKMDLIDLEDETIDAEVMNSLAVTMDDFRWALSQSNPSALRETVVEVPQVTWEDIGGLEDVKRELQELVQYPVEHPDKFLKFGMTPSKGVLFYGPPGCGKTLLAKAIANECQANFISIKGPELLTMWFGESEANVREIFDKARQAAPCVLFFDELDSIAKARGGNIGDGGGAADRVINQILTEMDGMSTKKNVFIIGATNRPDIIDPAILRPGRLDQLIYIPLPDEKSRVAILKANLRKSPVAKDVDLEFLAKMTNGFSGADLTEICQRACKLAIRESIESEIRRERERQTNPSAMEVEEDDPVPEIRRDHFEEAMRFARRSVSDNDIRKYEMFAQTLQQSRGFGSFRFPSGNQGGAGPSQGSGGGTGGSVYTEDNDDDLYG
For orientation: inhibition means the drop in the measured response relative to a control, in per cent. As to `Cc1cc(C)n2nc(C(=O)NC(C)(C)C)nc2n1`, the inhibition was -8.48% (inactive).

For the molecule `COc1cccc(NC(=S)NCc2ccco2)c1`, the inhibition was 3.44% (inactive).

As to `CCCCN1C(=O)/C(=C(/C#N)C(N)=O)c2ccccc21`, the inhibition is 1.92% (inactive).

Regarding `CC(Oc1ccccc1F)C(=O)NN` (stereo not drawn), the inhibition is -4.14% (inactive).

Regarding `[O-][n+]1onc2c1CCc1[nH]c(-c3ccccc3)nc1-2`, the inhibition was 37.3% (active).

For `O=C(/C=C/c1ccc(Cl)c([N+](=O)[O-])c1)c1cccnc1`, the inhibition is -0.11% (inactive).

As for `CCN(CC)CCNC(=O)CCCCCn1c(=O)[nH]c2cc(C(=O)OC)ccc2c1=O`, the inhibition is 15% (active).

Turning to `CCOc1ccc(/C=N/Nc2nncc(-c3ccccc3)n2)cc1OC`, the inhibition is 0.88% (inactive).

In the case of `O=C(/C=C/c1ccc2c(c1)OCCO2)c1ccc(O)cc1`, the inhibition was 9.09% (inactive).

Consider `O=C(NCCc1ccccc1)Oc1ccc(Cl)cc1`, for which the inhibition was -1.73% (inactive).

Regarding `CCc1nn(CCCN2CCN(c3cccc(Cl)c3)CC2)c(=O)n1CCOc1ccccc1`, the inhibition is -5.07% (inactive).

As to `COc1ccc([N+](=O)[O-])cc1N(CC(O)CN(CC(C)C)CC(C)C)S(=O)(=O)c1ccc(C)cc1` (stereo not drawn), the inhibition is -15% (inactive).

Turning to `COc1ccc(CCNS(=O)(=O)c2ccc(Cl)s2)cc1OC`, the inhibition is -7.85% (inactive).

For the molecule `Cc1ccc(C(=O)NC2CC(C)(C)NC(C)(C)C2)c(C)c1`, the inhibition is -2.82% (inactive).

Take `C=CCNC(=S)NNC(=O)c1cc(Cl)ccc1OC`: the inhibition was 2.04% (inactive).

Regarding `CC1CCCN(C(C(=O)Nc2ccc(C(C)C)cc2)c2ccc3c(c2)OCO3)C1` (stereo not drawn), the inhibition was 15.3% (active).

With `COC(=O)Cn1nc(-c2ccccc2)c2cc(Cl)ccc21`, the inhibition was -5.36% (inactive).

Regarding `Cc1cc(C)c(C#N)c(N2CCC(C(N)=O)CC2)n1`, the inhibition is 3.21% (inactive).

Regarding `N#Cc1ccsc1NC(=O)CN1CCN(S(=O)(=O)c2cc(Cl)ccc2Cl)CC1`, the inhibition was 1.72% (inactive).

`CCN(c1ccccc1)S(=O)(=O)c1ccc(NC(=O)C(C)(C)C)cc1`: the inhibition was 0.99% (inactive).

With `Cn1c(SCC(=O)C(C)(C)C)nnc1-c1ccccn1`, the inhibition was -4.36% (inactive).

For `CCN(c1ccccc1)S(=O)(=O)c1ccc2[nH]c(=O)[nH]c2c1`, the inhibition is 5.66% (inactive).

For the molecule `CCN(c1ccccc1)S(=O)(=O)c1ccc(N)cc1`, the inhibition was 21.5% (active).

Turning to `CCOC(=O)CCCN1CC(O)=C(c2nc3ccccc3s2)C1=N`, the inhibition is -8.77% (inactive).

Turning to `CC(=O)Nc1ccc(S(=O)(=O)Nc2ccc(-c3ccc4nnc(C)n4n3)cc2)cc1`, the inhibition was 0.45% (inactive).

For `COc1ccc(CCNC(=O)CCCCn2c(=O)[nH]c3ccccc3c2=O)cc1OC`, the inhibition is 4.64% (inactive).

`Cc1cc2nc3c(=O)n(Cc4ccccc4)c(=O)[nH]c3nc2cc1N`: the inhibition was 8% (inactive).

Take `O=C(CSC1=Nc2ccccc2C2=NC(CC(=O)NCc3ccco3)C(=O)N12)NCc1ccco1` (stereo not drawn): the inhibition is 2.33% (inactive).

For `CC(=O)Nc1ccc(CC#N)cc1`, the inhibition is 3.27% (inactive).

Turning to `COc1ccccc1C1C(C#N)=C(N)Oc2c1c(-c1ccccc1)nn2-c1ccccc1` (stereo not drawn), the inhibition is 27.6% (active).

In the case of `CN(C)c1ccc(NC(=O)CSc2n[nH]c(-c3ccco3)n2)cc1`, the inhibition is -3.13% (inactive).

In the case of `NC(N)=N/N=C/c1ccc(Cl)c([N+](=O)[O-])c1`, the inhibition was 4.25% (inactive).

As for `CCCc1nc2c(c(=O)c3ccccc3n2C)c(=O)n1-c1cc(C)cc(C)c1`, the inhibition is 1.03% (inactive).

With `C/C(CCc1ccccc1)=N\NC(=O)c1ccc(CN2CCOCC2)cc1`, the inhibition was 6.17% (inactive).

As for `CC(Sc1cccc[n+]1[O-])C(=O)Nc1cccc(S(=O)(=O)N2CCOCC2)c1` (stereo not drawn), the inhibition is 4.59% (inactive).

For `CCC(=O)OCCNc1nc(-c2ccccc2)nc2ccccc12`, the inhibition is 4.18% (inactive).

Turning to `CC(=O)c1cccc(-n2nnnc2SCC(=O)NNC(=O)C2CCCCC2)c1`, the inhibition is -0.28% (inactive).

In the case of `O=C(c1[nH]ncc1-c1ccc(Cl)cc1)C1CO1` (stereo not drawn), the inhibition was 18.1% (active).

With `COc1ccc(CC(=O)NCC(=O)N/N=C/c2cc(Br)ccc2OC)cc1`, the inhibition was -3.65% (inactive).

In the case of `C=CCn1c(=S)[nH]c2scc(-c3ccco3)c2c1=O`, the inhibition was 15.2% (active).

With `O=C(OCC1O[C@@H](OC(=O)c2cc(O)c(O)c(O)c2)[C@@H](OC(=O)c2cc(O)c(O)c(O)c2)[C@@H](OC(=O)c2cc(O)c(O)c(O)c2)[C@@H]1OC(=O)c1cc(O)c(O)c(O)c1)c1cc(O)c(O)c(O)c1` (stereo partly drawn), the inhibition is 67% (active).

`NS(=O)(=O)c1ccc(NC(=O)COC(=O)c2c3c(nc4ccccc24)/C(=C\c2ccc4c(c2)OCO4)CCC3)cc1`: the inhibition is -1.8% (inactive).

Take `Cc1ccc2nc(-c3ccc(NC(=O)c4cccnc4)cc3)oc2c1`: the inhibition is -7.59% (inactive).

Turning to `COc1ccc(/C=N/N=C2/C(=O)Nc3ccccc32)cc1O`, the inhibition is -3.95% (inactive).

`CN(C)C=NC(=O)c1cccn1-c1ncc(C(F)(F)F)cc1Cl`: the inhibition was -5.69% (inactive).

As for `O=C(Nc1ccc2c(c1)OCCO2)C(c1ccc(F)cc1)N1CCCCC1` (stereo not drawn), the inhibition is -0.16% (inactive).

Take `Cc1ccccc1-n1c(C)cc(/C=C2\NC(=O)NC2=O)c1C`: the inhibition is -1.59% (inactive).

As for `O=C(CC1N=C2c3ccccc3N=C(SCc3ccccc3Cl)N2C1=O)NCc1ccco1` (stereo not drawn), the inhibition was 2.64% (inactive).

For `Cc1ccc(NC(=O)NC2CCCCC2)cc1S(=O)(=O)N1CCOCC1`, the inhibition is 1.18% (inactive).

`CSc1ccccc1NC(=O)CN(C)CC(=O)Nc1cccc(Br)c1`: the inhibition is -6.18% (inactive).

In the case of `Cc1cc(C)c2cc(CN(Cc3nnnn3Cc3ccc(F)cc3)C3CCCC3)c(=O)[nH]c2c1`, the inhibition is 28.6% (active).

For the molecule `N#Cc1c(-c2ccc(F)cc2)nc(-c2ccccc2)[nH]c1=O`, the inhibition was 1.67% (inactive).

As to `CS(=O)(=O)N1CCC(C(=O)N2CCN(c3ccccc3)CC2)CC1`, the inhibition is 1.55% (inactive).

With `COc1ccccc1-n1c(SCC(=O)O)nc2sc3c(c2c1=O)CCC3`, the inhibition was -1.29% (inactive).

In the case of `CCC1C=C(c2ccccc2)C=CN=C1N(CC)CC` (stereo not drawn), the inhibition is -5.24% (inactive).

Take `C/C(=N/NC(=S)Nc1ccccc1)c1ccc2c(c1)OCO2`: the inhibition is 2.26% (inactive).

On to `CC1CCN(c2ccc([N+](=O)[O-])c(SCCO)c2)CC1`, for which the inhibition was 7.8% (inactive).

As to `O=C(COC(=O)c1c2c(nc3ccccc13)/C(=C\c1cccs1)CCC2)Nc1ccccc1Cl`, the inhibition is -4.57% (inactive).

Take `COc1ccccc1N1CC(O)=C(c2nc3ccccc3s2)C1=N`: the inhibition is 6.21% (inactive).

In the case of `COc1ccc(NC(=O)/C(Cl)=C(/Cl)S(=O)Cc2ccc(C)cc2)cn1` (stereo not drawn), the inhibition is 10.7% (inactive).

`C=CCNC(=O)CSc1nc2scc(-c3ccco3)c2c(=O)n1CC=C`: the inhibition is 6.86% (inactive).

Consider `CCC(C)NC(=O)CSC1=Nc2ccccc2C2=NC(CCC(=O)NCc3ccco3)C(=O)N12` (stereo not drawn), for which the inhibition is 18.7% (active).

As to `COc1cc(S(=O)(=O)N2CCOCC2)ccc1NC(=O)COc1ccc(N(C)S(=O)(=O)c2ccc(C)cc2)cc1`, the inhibition is 10.4% (inactive).

In the case of `O=C(C1=C(O)C(=O)N(CCOCCO)C1c1ccccn1)c1cccs1` (stereo not drawn), the inhibition is 2.8% (inactive).

On to `C=CCc1cccc2cc(C(=O)NC3CCCC3)c(=O)oc12`, for which the inhibition is 1.22% (inactive).

Regarding `Cc1cccc(NC(=O)c2ccc([N+](=O)[O-])o2)c1`, the inhibition is 0.75% (inactive).

Consider `N#Cc1c(N2CCCCC2)nc(N)c2c(N)nc(SCC(=O)O)cc12`, for which the inhibition was 53.6% (active).

Turning to `Nc1nnnn1/N=C/c1cc([N+](=O)[O-])ccc1O`, the inhibition is 1.03% (inactive).

On to `CCOC(=O)C(C)n1cnc2sc(C)c(C)c2c1=O` (stereo not drawn), for which the inhibition was -1.18% (inactive).

In the case of `CN1C(=O)C(CC(=O)Nc2ccccc2)S/C1=N/c1nccs1` (stereo not drawn), the inhibition was 6.76% (inactive).

For the molecule `O=C(/C=C/Nc1ccc(S(=O)(=O)Nc2cnc3ccccc3n2)cc1)c1cccnc1`, the inhibition was 1.02% (inactive).

`COC(=O)c1scc(S(=O)(=O)C(C)(C)C)c1-n1cccc1`: the inhibition was 3.92% (inactive).

As for `O=C1N=C(N2CCc3ccccc3C2)S/C1=C\c1ccc(O)cc1`, the inhibition was 0.81% (inactive).

As for `Cn1c(N)cc(-c2ccc(F)cc2)c(C#N)c1=O`, the inhibition was -2.35% (inactive).

As to `COc1ccccc1CNC(=O)Cn1c(=O)oc2cc(Cl)ccc21`, the inhibition was -2.55% (inactive).

For the molecule `CCN1C(=O)/C(=C2/Sc3ccccc3N2CCCS(=O)(=O)O)SC1=S`, the inhibition was 16.4% (active) and -0.77% (inactive).

Take `COc1cc(OC)c(C(=O)Nc2ccccc2-c2ccccc2)cc1OC`: the inhibition is 0.92% (inactive).

For `Cc1ccc(C(C[N+](=O)[O-])c2c(C)cc3ccccn23)cc1` (stereo not drawn), the inhibition is -4.06% (inactive).

`COc1ccc(Cl)cc1C(=O)NNC(=O)c1nc2nc(C)cc(C)n2n1`: the inhibition is 23.2% (active).

With `O=C(Nc1nnc(CCN2CCCCC2)s1)c1cccc(Cl)c1`, the inhibition is 2.22% (inactive).

For `Cc1cc(C)c2c(n1)nn1c(-n3ccnc3)cc(C)nc21`, the inhibition was 31.7% (active).

In the case of `CCC1(CC)NC(=O)N(CC(=O)OCC(=O)NC(=O)c2ccccc2)C1=O`, the inhibition is -0.8% (inactive).

Turning to `Cc1ccc(/C=N/NC(=O)COc2ccccc2-c2ccccc2)cc1`, the inhibition was -5.12% (inactive).

Turning to `O=C(CCCn1c(=O)[nH]c2cc(Cl)ccc2c1=O)NCCN1CCN(c2ccccc2)CC1`, the inhibition was 1.79% (inactive).

In the case of `OCCNc1nc2ccccc2n1-c1ncnc2sc3c(c12)CCC3`, the inhibition was -5.39% (inactive).

As to `O=C(N/N=C/c1ccc([N+](=O)[O-])o1)c1cccc(S(=O)(=O)N2CCOCC2)c1`, the inhibition is -1.08% (inactive).

As to `CCOC(=O)c1nnn(-c2nc(OC)nc(N(C)C)n2)c1-c1ccccc1`, the inhibition is -0.37% (inactive).

For the molecule `O=S(=O)(Cc1ccccc1)c1nc2ccccc2n1Cc1ccccn1`, the inhibition was 2.46% (inactive).
